SMILES strings stand for the structures. A number with no mark means an inactive call. Activity calls are given as the source filed them. No rule for the calls is given here.

Drawing on PubChem BioAssay AID1211 (NMMLSC, 2008), this text covers inhibition of ligand binding for 38 compounds.

The target in this assay is Estrogen receptor (Homo sapiens) (UniProt P03372). The assay can be described thus: displacement of fluorescent estrogen from ERalpha – cell-based, Cos7 ERalpha-GFP, flow cytometry, primary screen (AID 1211).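 Also: 0% = DMSO vehicle wells and 100% = no E2-Alexa633 signal left.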 Particulars: fluorescent ligand competition, at 10 µM, active compounds read high.
Estrogen receptor (Homo sapiens), sequence (P03372 whole entry, looked up): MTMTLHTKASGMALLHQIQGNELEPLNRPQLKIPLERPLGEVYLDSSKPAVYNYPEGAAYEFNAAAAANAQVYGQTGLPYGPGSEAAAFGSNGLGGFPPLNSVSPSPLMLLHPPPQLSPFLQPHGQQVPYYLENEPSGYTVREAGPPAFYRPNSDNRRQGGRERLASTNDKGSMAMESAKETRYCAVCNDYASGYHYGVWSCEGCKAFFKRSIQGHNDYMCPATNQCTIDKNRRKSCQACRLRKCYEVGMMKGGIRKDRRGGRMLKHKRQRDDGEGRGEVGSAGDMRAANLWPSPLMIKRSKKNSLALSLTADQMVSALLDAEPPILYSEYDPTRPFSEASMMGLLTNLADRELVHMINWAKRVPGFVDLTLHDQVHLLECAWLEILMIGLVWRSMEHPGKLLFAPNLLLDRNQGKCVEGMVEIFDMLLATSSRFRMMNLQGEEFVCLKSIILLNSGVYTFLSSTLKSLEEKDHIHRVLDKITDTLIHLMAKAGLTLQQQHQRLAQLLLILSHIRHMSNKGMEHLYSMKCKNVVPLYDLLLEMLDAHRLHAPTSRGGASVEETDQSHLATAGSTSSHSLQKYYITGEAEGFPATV
As for `COC(=O)c1ccc(OCc2c(C)noc2C)cc1`, the inhibition of ligand binding is 22%. The result for `CCOc1cc2c(cc1OCC)C(C1CCCCC1)NCC2` (stereo not drawn) reads 1%; that for `O=C(O)c1ccc([N+](=O)[O-])c2c1NC(c1ccccc1)C1CC=CC21` (stereo not drawn), 100% (active); that for `CC1CCC2(C)c3[nH]c4ccccc4c3CCN2C1=O` (stereo not drawn), 0%. The result for `O=C1CC(c2ccncc2)c2cc3c(cc2N1)OCCO3` (stereo not drawn) reads 0%; that for `Oc1ccc2c(c1)c1c3n2CCNC3CCC1` (stereo not drawn), 0%; that for `Clc1ccc2c(c1)[C@H]1OCC[C@H]1[C@@H](c1ccco1)N2`, 0%. `O=C(CSc1nnc(-c2ccc(O)cc2)n1Cc1ccccc1)NNC(=O)c1ccc(Br)cc1`: the inhibition of ligand binding was 48%. Regarding `Cc1ccc2c(c1C)NC(C(=O)O)C1CC=CC21` (stereo not drawn), the inhibition of ligand binding is 0%. Under `Cc1noc(C)c1CSCC(=O)OCC(=O)Nc1sccc1C#N` stands 2%; under `Cc1ccc(-n2cc3c(c(C#N)c2=N)CC(C)(C)CC3=O)cc1`, 35%.

Turning to `O=C(O)COc1cc2oc(=O)c3c(c2cc1Cl)CCCC3`, the inhibition of ligand binding is 0%. As for `CCCOc1cc2oc(=O)c3c(c2cc1CC)CCCC3`, the inhibition of ligand binding is 0%.

Consider `COc1cc(NC(=O)c2cccs2)c(C(=O)OCC(=O)NC(=O)NCc2ccccc2)cc1OC`, for which the inhibition of ligand binding is 24%. The result for `Cc1ccc(NC(=O)CSc2nnnn2-c2ccc3c(c2)OCO3)cc1C` reads 33%. Under `Cc1cc(C(C)CO)cc(C(C)(C)C)c1O` (stereo not drawn) stands 21%. Under `Nc1nc(N)c2sc3nc4c(cc3c2n1)CCC4` stands 17%; under `CCOC(=O)c1ccc2c(c1)C1C=CCC1C(C(=O)O)N2` (stereo not drawn), 51%; under `CC(C)C1CC(CCNCc2ccc3c(c2)OCO3)(c2ccccc2)CCO1` (stereo not drawn), 26%.

As for `CC(=O)Oc1ccc2c(c1)CCC1C2C(O)CC2(C)C(=O)CCC12` (stereo not drawn), the inhibition of ligand binding is 15%. `COc1ccc(NS(=O)(=O)c2ccc3c(c2)[C@H]2C=CC[C@H]2[C@@H](c2ccc(F)cc2)N3)cc1`: the inhibition of ligand binding was 14%. Under `COc1ccc(OC)c(C2Nc3c(Cl)ccc(C(=O)O)c3C3C=CCC32)c1` (stereo not drawn) stands 0%. In the case of `CCNC(=O)N1c2ccc(OCC)cc2C(C)=CC1(C)C`, the inhibition of ligand binding was 10%.

Take `Cc1ccc(OCc2ccoc2C(=O)O)cc1C`: the inhibition of ligand binding is 0%. Under `COc1cc2c(c([N+](=O)[O-])c1)NC(c1ccc(Br)cc1)C1CC=CC21` (stereo not drawn) stands 0%; under `Oc1ccc(C=Nc2ccc(N3CCOCC3)cc2)c(O)c1`, 30%. The result for `Cc1nc(-c2ccc(O)c(O)c2)cs1` reads 17%; that for `O=[N+]([O-])c1ccc(Cl)c2c1C1C=CCC1C(c1ccccn1)N2` (stereo not drawn), 53%. Under `O=c1cc(CSc2nnnn2-c2ccccc2)nc(Nc2ccc(F)cc2)[nH]1` stands 26%; under `COc1cc(C2C3C(C)N(C)C(=O)N(C)C3N(C)C(=O)N2C)ccc1O` (stereo not drawn), 0%; under `CCCCCCc1cc2c3c(c(=O)oc2cc1OCC(=O)O)CCCC3`, 1%.

Regarding `Cc1c(Cc2ccccc2)c(=O)n2c([nH]c3ccccc32)c1C#N`, the inhibition of ligand binding is 5%.

With `O=c1oc2c(CN3CCCC3)c(O)ccc2c2c1CCC2`, the inhibition of ligand binding was 0%. Under `Cc1cc(C)c2c(c1)NC(c1cc3c(cc1Br)OCO3)C1CC=CC21` (stereo not drawn) stands 79% (active). The result for `COc1ccc(-c2nnc(SCC(=O)c3cc(C)n(Cc4cccs4)c3C)o2)cc1` reads 35%; that for `Cc1ccn2c(NCc3ccc4c(c3)OCO4)c(-c3ccc(O)cc3)nc2c1`, 32%. `CSC(=O)CNC1(Cc2ccc(O)cc2)CCCCC1`: the inhibition of ligand binding was 11%. With `COc1ccc(NC2=CC(c3cccc(OC)c3)N(c3ccc(OC)cc3)C2=O)cc1` (stereo not drawn), the inhibition of ligand binding was 48%.
